About 4,300 (8.3%) of roughly 52,000 compounds were called active. The sample as a whole holds a higher share of actives than the screen did. Values without a mark were called inactive. Cut-off read from the data, not from the text of the source: active = survival mostly below about 52% (no sharp cut-off); inactive = mostly above about 56%.
The compounds below were run on DeltatarO mutant (assay: S. aureus survival, RN4220 and DeltatarO strains – OD600, teichoic acid synthesis inhibitors, primary screen (AID 463173)). Conditions: S. aureus RN4220 wild type/DeltatarO growth, OD600, 18 h, stronger effect = lower value, screened at 18.75 µg/mL (by protocol).
Compound CCc1nn(CCCC(=O)NCc2ccc(OC)c(OC)c2)c(=O)c2cc3occc3n12 has a survival of 79%. For O=C(Nc1cc(-c2nc3ccccc3o2)ccc1Cl)c1cc([N+](=O)[O-])ccc1N1CCOCC1, the survival was 57%. With Cc1cc(C)cc(-n2c(SCC(=O)Nc3ccccc3)nc3c(oc4ccccc43)c2=O)c1 the survival was 101%. OP(Oc1ccccc1)(Oc1ccccc1)=P(O)(Oc1ccccc1)Oc1ccccc1 showed a survival of 97%. Work on Cc1c(Cl)cccc1Nc1nn2c(=O)c3ccc(C(=O)NCCc4ccccc4)cc3nc2s1 yielded a survival of 98%. Compound CS(=O)(=O)N(CC(=O)NCc1ccncc1)c1ccccc1 has a survival of 85%. CCCCS(=O)(=O)c1oc(-c2ccc(F)cc2)nc1S(=O)(=O)c1ccc(C)cc1 was tested, and the survival was 30% (active). With CCCCS(=O)(=O)c1oc(-c2cccs2)nc1S(=O)(=O)c1ccccc1 the survival was -5% (active). For CCOc1ccc(NC(=O)c2cnn(-c3ccccc3)c2-n2cccc2)cc1, the survival was 71%. In the case of CCOC(=O)c1ccc(NC(=O)C2=C(C)C(=O)OC23CCCCCC3)cc1, the survival was 81%. With CC(C)c1ccc(OCC(=O)N(Cc2cccs2)C2CCS(=O)(=O)C2)cc1 (stereo not drawn) the survival was 51% (active). With COc1cc(OC)cc(C(=O)Nc2ccc(-c3nc4ccccc4s3)cc2C)c1 the survival was 72%. Work on CCN(CC)C(=O)Cn1c(=O)n(-c2ccc(Cl)cc2)c(=O)c2c3c(sc21)CCCCC3 yielded a survival of 89%. For COc1ccc(OC)c(-c2cc(C(=O)Nc3c(C)nn(Cc4ccc(C)cc4)c3C)no2)c1, the survival was 34% (active). For Clc1ccc(C(c2ccccc2)c2c[nH]c3ccccc23)s1 (stereo not drawn), the survival was -3% (active). In the case of Cc1cc(F)ccc1S(=O)(=O)Nc1cc2c(C(=O)O)c(C)oc2c2ccccc12, the survival was 39% (active). O=S(=O)(NCC(c1ccco1)N1CCOCC1)c1ccc(Cl)cc1 (stereo not drawn) gave a survival of 86%. Compound CCN(Cc1ccccc1)C(=O)Cn1c(=O)n(-c2ccc(C)c(C)c2)c(=O)c2c(C)c(C)sc21 has a survival of 84%. Work on COc1ccc(N(Cc2ccccc2)C(=O)c2nc(S(C)(=O)=O)ncc2Cl)cc1 yielded a survival of 51%. O=C(/C=C/c1ccco1)NC(=S)Nc1ccccc1O gave a survival of 100%. For CCc1ccc(CN2CCC(C(=O)N(C)CCc3ccc(OC)c(OC)c3)CC2)cc1, the survival was 81%. CC(=O)Nc1cc2c(cc1C(=O)c1ccccc1)OCCO2 was tested, and the survival was 108%. COc1ccccc1/C=C/c1nc(C#N)c(NCc2ccccc2)o1 showed a survival of 83%. In the case of Cc1cc(Br)ccc1NC(=O)C1CCN(S(=O)(=O)c2cccc3nsnc23)CC1, the survival was 115%. CCOc1ccccc1C(=O)Nc1cc(-c2nc3cccnc3s2)ccc1C was tested, and the survival was 37% (active). With CCOC(=O)c1c(C)[nH]c(C)c1S(=O)(=O)N1CCCC(C(=O)N2CCN(c3ccccc3F)CC2)C1 (stereo not drawn) the survival was 84%. COc1ccc(CCNS(=O)(=O)c2ccc(F)c(C(=O)Nc3ccc(Cl)cc3)c2)cc1OC was tested, and the survival was 104%. With CC(=O)N1CCOc2cc(S(=O)(=O)Nc3cc(C(F)(F)F)ccc3Cl)c(C)cc21 the survival was 94%. Compound Cc1ccc(C(=O)CSc2nc3cc(C(=O)NC4CCCC4)ccc3c(=O)n2CC2CCCO2)cc1 (stereo not drawn) has a survival of 101%. In the case of Cc1nn(-c2ccc(N3CCCCC3)nn2)c(C)c1CCC(=O)NCc1ccccc1, the survival was 67%. With CCN1CCC(N(Cc2ccc3c(c2)OCO3)C(=O)Nc2cc(Cl)ccc2C(=O)OC)CC1 the survival was 126%. For CCc1cc(C(=O)OC)c(NC(=O)CC2SC(=NC)N(C)C2=O)s1 (stereo not drawn), the survival was 106%. With CC(=O)c1ccc(C(=O)N(Cc2cccnc2)c2nc3c(Cl)cccc3s2)cc1 the survival was 91%. Work on CCOC(=O)c1cnc2ccc(C(=O)OC)cc2c1Nc1ccc(N2CCOCC2)cc1 yielded a survival of 144%. With COc1ccc(C(=O)Nc2ccc(-c3nnc4n3CCCCC4)cc2)cc1 the survival was 0% (active). Compound O=C(Cn1ncc2c3ccccc3n(Cc3ccccc3F)c2c1=O)NCc1ccccc1Cl has a survival of 78%. CC1CCN(S(=O)(=O)c2ccc3c(c2)N(CC(=O)O)C(=O)CO3)CC1 showed a survival of 94%. Compound C1=C(c2cccs2)OC(c2cccs2)=CC1c1cccs1 has a survival of 52%. Work on CCCCNc1cc(NC2CCCCC2)c2c3c(onc13)-c1ccccc1C2=O yielded a survival of 92%. For CCc1nn2c(=O)cc(COC(=O)C(CC)c3ccccc3)nc2s1 (stereo not drawn), the survival was 92%. In the case of Cc1cc(C)c(S(=O)(=O)N2CCN(Cc3ccc4c(c3)OCO4)CC2)cc1C, the survival was 13% (active). CC(C)NC(=O)c1cnn2c(C(F)F)cc(-c3ccccc3)nc12 was tested, and the survival was 92%. In the case of COc1ccc(CC(=O)Nc2nc3c(s2)CCCC3)cc1, the survival was 95%. CC(=O)c1cc(-c2ccc(F)cc2)n(CCC(=O)NCc2ccc(C)cc2)c1C gave a survival of 73%. Clc1ccc(-c2nnn3c2nc(N2CCCCC2)c2ccccc23)cc1 was tested, and the survival was 25% (active). For COC(=O)c1cc(NC(=O)[C@H](CCS(C)(=O)=O)N2Cc3ccccc3C2=O)cc(C(=O)OC)c1, the survival was 86%. N#C/C(=C\c1ccccc1F)c1nc2ccccc2c(=O)[nH]1 showed a survival of 66%. Compound Cc1ccc(NC(=O)c2ccco2)cc1NC(=O)CSc1ncnc2sc3c(c12)CCC3 has a survival of 54%. Cn1c(SCC(N)=O)nc2c([nH]c3ccccc32)c1=O gave a survival of 88%. For COc1ccc(-c2cn3nc(SCC(=O)Nc4ccc(C)c(Cl)c4)ccc3n2)cc1, the survival was 94%. In the case of O=C(CN1C(=O)C2(SCC(=O)N2c2ccccc2)c2ccccc21)NCCc1ccccc1 (stereo not drawn), the survival was 116%. For Cc1ccc(-n2ncc3c(NCC(C)C)ncnc32)c(C)c1, the survival was 37% (active). Compound Cc1nn(-c2ccccc2)c(OC(=O)c2ccccc2)c1S(=O)(=O)c1ccccc1 has a survival of 81%. Cc1cc(C)cc(NC(=O)Cn2cc(S(=O)(=O)NC(C)(C)C)c(S(=O)(=O)NC(C)(C)C)c2)c1 gave a survival of 95%. With Cc1ccc(NC(=O)CSc2nc3c([nH]c4ccccc43)c(=O)n2-c2ccccc2)c(C)c1 the survival was 96%. For Cn1c(=O)c2c(nc(SCC(=O)Nc3ccc(OC(F)(F)F)cc3)n2Cc2cccc(C(F)(F)F)c2)n(C)c1=O, the survival was 86%. CC1=C(C(=O)NCc2ccc(Cl)cc2)C2(CCC(C)CC2)OC1=O (stereo not drawn) showed a survival of 86%. In the case of CN(C)c1ccc(C(CC(=O)O)NC(=O)c2ccc(Cl)cc2)cc1 (stereo not drawn), the survival was 104%. In the case of Cc1ccccc1NC(=O)Nc1cccs1, the survival was 94%. In the case of Cc1ccc(CNC(=O)c2ccc(-c3nc(CN4CCc5ccccc54)c(C)o3)cc2)cc1, the survival was 84%. With Cc1cc(N2CCN(C)CC2)nc2ccc(NC(=O)c3ccc(C(C)(C)C)cc3)cc12 the survival was -3% (active). CCCCn1c(=N)c(C(=O)NC2CCCCC2)cc2c(=O)n3cccc(C)c3nc21 was tested, and the survival was 62%. For Cc1ccc2oc3c(c(=O)c2c1)C1(C(=O)N(C)c2ccccc21)N(CCCO)C3=O (stereo not drawn), the survival was 51% (active).

Source: PubChem BioAssay AID463173 (ICCB-Longwood Screening Facility, Harvard Medical School, 2010)
